According to PubChem BioAssay AID1159580 (chemical genetic matrix, 2015):
Among all 5,500 compounds or so, about 2,000 (36%) were called active. Another 18% or so got no clear call; they are omitted. No stated cut-off is given here; in the data, active means normalized growth mostly below about 0.91 (no sharp cut-off); inconclusive means no clear call, values can overlap the other calls; inactive means mostly above about 0.92. This is one part of the list.

Assay: chemical genetic growth profiling, strain panel (AID 1159580);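 further: tested at 20 µM; growth read once vehicle control cultures reached saturation at 30 °C; 1 = growth at the plate median or of vehicle wells; lower values mean less growth of the strain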
Details: growth OD
[1] = S. cerevisiae deletion strains, locus YAL013W, strain DEP1, hits give low values
[2] = S. cerevisiae deletion strains, locus YBR229C, strain ROT2, hits give low values
[3] = S. cerevisiae deletion strains, locus YCL061C, strain MRC1, hits give low values
[4] = S. cerevisiae deletion strains, locus YDL101C, strain DUN1, hits give low values
[5] = S. cerevisiae deletion strains, locus YDR150W, strain NUM1, hits give low values
[6] = S. cerevisiae deletion strains, locus YEL061C, strain CIN8, hits give low values
[7] = S. cerevisiae deletion strains, locus YGR078C, strain PAC10, hits give low values
[8] = S. cerevisiae deletion strains, locus YHR030C, strain SLT2, hits give low values
[9] = S. cerevisiae deletion strains, locus YHR087W, strain rtc3, hits give low values
[10] = S. cerevisiae deletion strains, locus YJL187C, strain SWE1, hits give low values
[11] = S. cerevisiae deletion strains, locus YJR043C, strain POL32, hits give low values
[12] = S. cerevisiae deletion strains, locus YJR075W, strain HOC1, hits give low values
[13] = S. cerevisiae deletion strains, locus YLR039C, strain RIC1, hits give low values
[14] = S. cerevisiae deletion strains, locus YLR058C, strain SHM2 (second series), hits give low values
[15] = S. cerevisiae deletion strains, locus YLR085C, strain ARP6, hits give low values
[16] = S. cerevisiae deletion strains, locus YLR262C, strain YPT6, hits give low values
[17] = S. cerevisiae deletion strains, locus YML094W, strain GIM5, hits give low values
[18] = S. cerevisiae deletion strains, locus YMR219W, strain ESC1, hits give low values
[19] = S. cerevisiae deletion strains, locus YMR263W, strain SAP30, hits give low values
[20] = S. cerevisiae deletion strains, locus YNL153C, strain GIM3, hits give low values
[21] = S. cerevisiae deletion strains, locus YNL298W, strain CLA4 (second series), hits give low values
[22] = S. cerevisiae deletion strains, locus YNL322C, strain KRE1, hits give low values
[23] = S. cerevisiae deletion strains, locus YNR030W, strain Alg12, hits give low values
[24] = S. cerevisiae deletion strains, locus YOL006C, strain TOP1, hits give low values
[25] = S. cerevisiae deletion strains, locus YPL055C, strain LGE1, hits give low values
[26] = S. cerevisiae deletion strains, locus YPL241C, strain CIN2, hits give low values
[27] = S. cerevisiae deletion strains, locus YPR135W, strain CTF4, hits give low values
[28] = S. cerevisiae strains, strain wild type, hits give low values

Measured: normalized growth

N#CCCN(CC1CCCO1)C(=S)Nc1cc(C(F)(F)F)cc(C(F)(F)F)c1 (stereo not given)
active: [23] 0.829 | [26] 0.797
inactive: [1] 1.01 | [2] 0.965 | [3] 0.994 | [4] 0.991 | S. cerevisiae deletion strains, locus YDL134C, strain PPH21, hits give low values 0.95 | [5] 0.953 | [6] 0.982 | [7] 0.985 | [8] 0.882 | [9] 0.979 | [10] 1 | [11] 0.938 | [12] 0.918 | S. cerevisiae deletion strains, locus YKL190W, strain CNB1, hits give low values 1.02 | [13] 0.86 | [14] 1.01 | [15] 0.85 | [16] 0.908 | [17] 0.888 | [18] 0.996 | [19] 0.978 | [20] 1 | [21] 0.985 | [22] 1 | [24] 0.903 | [25] 0.866 | [27] 0.827 | [28] 1.02

CN(C)C=Nc1ncccc1OCc1ccc(Cl)c(Cl)c1
inactive: [1] 0.973 | [2] 0.989 | [3] 0.945 | [4] 0.951 | [5] 0.851 | [6] 0.951 | [7] 0.964 | S. cerevisiae deletion strains, locus YGR229C, strain SMI1, hits give low values 0.967 | [9] 1.04 | [10] 0.959 | [11] 0.951 | [12] 1 | [13] 1.05 | [14] 1 | [16] 1.05 | [17] 0.923 | [18] 0.987 | [19] 0.963 | [20] 0.94 | [22] 0.978 | [23] 0.926 | [25] 0.995 | [26] 0.888 | [27] 0.756
active: [8] 0.47 | [15] 0.722 | [21] 0.788 | [24] 0.563 | [28] 0.878

O=C(NCc1ccc(Cl)c(Cl)c1)c1cccnc1OCC(F)(F)F
inactive: S. cerevisiae deletion strains, locus YAR019C, strain CDC15, hits give low values 0.956 | S. cerevisiae deletion strains, locus YBL105C, strain PKC1, hits give low values 0.951 | S. cerevisiae deletion strains, locus YBR135W, strain CKS1, hits give low values 0.947 | S. cerevisiae deletion strains, locus YBR136W, strain MEC1, hits give low values 0.97 | S. cerevisiae deletion strains, locus YBR160W, strain CDC28, hits give low values 0.961 | S. cerevisiae deletion strains, locus YDL017W, strain CDC7, hits give low values 0.955 | S. cerevisiae deletion strains, locus YDL028C, strain MPS1, hits give low values 0.97 | [4] 0.958 | S. cerevisiae deletion strains, locus YDL108W, strain KIN28, hits give low values 0.947 | S. cerevisiae deletion strains, locus YDL132W, strain cdc53, hits give low values 0.952 | S. cerevisiae deletion strains, locus YDL214C, strain PRR2, hits give low values 0.971 | S. cerevisiae deletion strains, locus YDR052C, strain DBF4, hits give low values 0.971 | S. cerevisiae deletion strains, locus YDR054C, strain cdc34, hits give low values 0.958 | S. cerevisiae deletion strains, locus YDR226W, strain ADK1, hits give low values 0.967 | S. cerevisiae deletion strains, locus YDR477W, strain SNF1, hits give low values 0.974 | S. cerevisiae deletion strains, locus YER123W, strain YCK3, hits give low values 0.949 | S. cerevisiae deletion strains, locus YER133W, strain GLC7, hits give low values 0.961 | S. cerevisiae deletion strains, locus YFL009W, strain cdc4, hits give low values 0.966 | S. cerevisiae deletion strains, locus YFL029C, strain CAK1, hits give low values 0.955 | S. cerevisiae deletion strains, locus YFR003C, strain YPI1, hits give low values 0.949 | S. cerevisiae deletion strains, locus YFR019W, strain FAB1, hits give low values 0.97 | S. cerevisiae deletion strains, locus YFR028C, strain CDC14, hits give low values 0.947 | S. cerevisiae deletion strains, locus YGR040W, strain KSS1, hits give low values 0.965 | S. cerevisiae deletion strains, locus YGR052W, strain FMP48, hits give low values 1.02 | S. cerevisiae deletion strains, locus YGR092W, strain DBF2, hits give low values 0.932 | [8] 1.04 | S. cerevisiae deletion strains, locus YHR079C, strain IRE1, hits give low values 1.03 | S. cerevisiae deletion strains, locus YHR082C, strain KSP1, hits give low values 1.06 | S. cerevisiae deletion strains, locus YHR205W, strain SCH9, hits give low values 0.95 | S. cerevisiae deletion strains, locus YIL147C, strain SLN1, hits give low values 0.958 | S. cerevisiae deletion strains, locus YJL095W, strain BCK1, hits give low values 1.02 | S. cerevisiae deletion strains, locus YJL128C, strain PBS2, hits give low values 0.9 | S. cerevisiae deletion strains, locus YJL157C, strain FAR1, hits give low values 0.973 | S. cerevisiae deletion strains, locus YJR016C, strain ILV3, hits give low values 0.965 | S. cerevisiae deletion strains, locus YJR066W, strain TOR1 (second series), hits give low values 0.972 | S. cerevisiae deletion strains, locus YJR066W, strain TOR1, hits give low values 1.07 | S. cerevisiae deletion strains, locus YKL048C, strain ELM1, hits give low values 0.951 | S. cerevisiae deletion strains, locus YKL067W, strain YNK1, hits give low values 0.955 | S. cerevisiae deletion strains, locus YKL101W, strain HSL1, hits give low values 0.968 | S. cerevisiae deletion strains, locus YKL193C, strain SDS22, hits give low values 0.951 | S. cerevisiae deletion strains, locus YKL203C, strain TOR2, hits give low values 1.04 | S. cerevisiae deletion strains, locus YLR113W, strain HOG1, hits give low values 0.891 | S. cerevisiae deletion strains, locus YLR133W, strain CKI1, hits give low values 0.965 | S. cerevisiae deletion strains, locus YLR403W, strain SFP1, hits give low values 0.978 | S. cerevisiae deletion strains, locus YML070W, strain DAK1, hits give low values 0.944 | S. cerevisiae deletion strains, locus YMR001C, strain CDC5, hits give low values 0.937 | S. cerevisiae deletion strains, locus YMR205C, strain PFK2 (second series), hits give low values 0.958 | S. cerevisiae deletion strains, locus YMR277W, strain FCP1, hits give low values 0.947 | S. cerevisiae deletion strains, locus YNL006W, strain LST8, hits give low values 0.968 | S. cerevisiae deletion strains, locus YNL020C, strain ARK1, hits give low values 0.968 | S. cerevisiae deletion strains, locus YNL161W, strain CBK1, hits give low values 0.971 | S. cerevisiae deletion strains, locus YNL183C, strain NPR1, hits give low values 0.99 | S. cerevisiae deletion strains, locus YNL207W, strain RIO2, hits give low values 0.968 | S. cerevisiae deletion strains, locus YNL222W, strain SSU72, hits give low values 0.953 | S. cerevisiae deletion strains, locus YNL307C, strain MCK1 (second series), hits give low values 0.957 | S. cerevisiae deletion strains, locus YOL078W, strain AVO1, hits give low values 0.963 | S. cerevisiae deletion strains, locus YOL136C, strain PFK27, hits give low values 0.968 | S. cerevisiae deletion strains, locus YOR061W, strain CKA2, hits give low values 0.945 | S. cerevisiae deletion strains, locus YOR119C, strain RIO1, hits give low values 1.01 | S. cerevisiae deletion strains, locus YOR231W, strain MKK1, hits give low values 1.03 | S. cerevisiae deletion strains, locus YOR329C, strain SCD5, hits give low values 0.969 | S. cerevisiae deletion strains, locus YPL031C, strain PHO85, hits give low values 0.97 | S. cerevisiae deletion strains, locus YPL153C, strain RAD53, hits give low values 0.968 | S. cerevisiae deletion strains, locus YPL204W, strain HRR25, hits give low values 0.971 | S. cerevisiae deletion strains, locus YPL209C, strain IPL1, hits give low values 0.968 | S. cerevisiae deletion strains, locus YPL256C, strain CLN2, hits give low values 0.995 | S. cerevisiae deletion strains, locus YPR025C, strain CCL1, hits give low values 0.964 | S. cerevisiae deletion strains, locus YPR106W, strain ISR1, hits give low values 0.961 | S. cerevisiae deletion strains, locus YPR111W, strain DBF20, hits give low values 0.958 | S. cerevisiae deletion strains, strain NNK1, hits give low values 0.959 | S. cerevisiae deletion strains, strain TSCII, hits give low values 0.958
